Screening results from PubChem.
Rtt109 HAT inh: inhibitors of C. albicans Rtt109/Vps75 HAT, primary screen, biochemical, ThioGlo CoA-SH fluorescence, plate reader. Histone acetyltransferase RTT109 (Candida albicans (strain SC5314 / ATCC MYA-2876)), …. purified Rtt109/Vps75, 4 h. inhibition, % at 34.9 µM. actives 0.16% (n = 330,000);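 active means inhibition of at least 50% in every replicate; inconclusive means best replicate reaches 50% inhibition but some replicates fall short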
Target sequence (Q5AAJ8 whole entry, looked up): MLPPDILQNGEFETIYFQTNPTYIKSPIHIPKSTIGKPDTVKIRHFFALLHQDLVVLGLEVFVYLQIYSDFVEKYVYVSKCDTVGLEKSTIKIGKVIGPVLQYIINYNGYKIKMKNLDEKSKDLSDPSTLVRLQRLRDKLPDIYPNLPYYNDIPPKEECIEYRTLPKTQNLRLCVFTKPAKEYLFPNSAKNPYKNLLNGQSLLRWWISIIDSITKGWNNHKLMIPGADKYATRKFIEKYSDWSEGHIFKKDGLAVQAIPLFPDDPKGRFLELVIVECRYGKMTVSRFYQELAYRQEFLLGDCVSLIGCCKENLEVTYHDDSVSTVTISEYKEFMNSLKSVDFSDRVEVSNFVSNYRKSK
Wnt act: Wnt/beta-catenin pathway activators, primary screen, cell-based, plate reader, single point. activation, % at 9.35 µM. AID 743398, 2014. actives 1.2% (n = 300,000). Wnt/beta-catenin reporter cell assay, activator; in the data active means activation above about 30%, passing the limit was not always enough; inconclusive means no clear call, values can overlap the other calls;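 further: 0% = neutral control wells and 100% = positive control wells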
esBAF inh: Bmi1 luciferase reporter increase in mESCs, primary screen, esBAF inhibitor project, mouse ES cells, Bmi1 luciferase knock-in, single point; reporter increase, % at 12.5 µM; 24 h; 100% = twice the neutral-well signal; actives 2% (n = 350,000); in the data active means activation above about 40%; inconclusive means no clear call, values can overlap the other calls;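 further: 0% = median of the plate's neutral control wells and 100% = double that signal; a rise in the Bmi1 reporter signal indicates esBAF inhibition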
C2C12 statin: suppressors of statin myotoxicity in C2C12 myotubes, primary screen, cell-based, single point, plate reader. C2C12 myotubes + simvastatin, ATP luminescence, 48 h; scaled: DMSO 0, geranylgeraniol control 100. rescue of ATP level, % at 7.49 µM. actives 0.78% (n = 330,000). AID 602340, 2012;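 active means mean ATP rescue above about 67%, or every replicate alone reaching that limit, limit read from the data, passing the limit was not always enough; inconclusive means no clear call, values can overlap the other calls; inactive means mean under the limit and some replicate under it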;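 further: myotubes were challenged with 10 µM simvastatin during compound exposure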
MITF TRPM1 HTS: activators of MITF-driven TRPM1 promoter reporter, primary screen, cell-based, SK-MEL-5, luciferase, single point. SK-MEL-5 TRPM1-promoter luciferase, 24 h; % of positive control, neutral wells = 0. activation, % at 12.5 µM. actives 0.75% (n = 300,000);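 active means mean activation of at least 80% with every replicate also reaching 80%; inconclusive means mean reaches 80% but some replicate falls short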;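 further: 0% = neutral control wells and 100% = parthenolide positive control wells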
* hit, by the source's call; ? = inconclusive; / = no result given. Compounds with a hit are over-represented: about 3.1% of the library has one in this group of screens.

SMILES	Rtt109 HAT inh	Wnt act	esBAF inh	C2C12 statin	MITF TRPM1 HTS
C/C=C/c1ccc2c(c1)O[C@@H](CN(C)C(=O)Nc1ccc(C(F)(F)F)cc1)[C@H](C)CN([C@H](C)CO)S2(=O)=O	/	/	5	-6	/
O=C(Nc1nc(=O)c2ccccc2s1)c1ccc(Cl)cc1	-8	-3	22	80*	/
CCOC(=O)Nc1sc2c(c1C#N)CCCC2	3	/	-8	-11	91*
CSc1cccc(CNC(=O)C2CCC(=O)N(CCc3ccccc3)C2)c1 (stereo not given)	/	46*	20	-24	/
COc1ccc(C(=O)Nc2ccc3nc4n(c(=O)c3c2)CCCCC4)cc1OC	/	2	20	-25	/
O=C1N2CCCc3cccc(c32)C12Nc1ccccc1S2 (stereo not given)	13	/	1	152*	-9
Cc1nn(C)c(C)c1C(C)NC(=O)c1cc(COc2ccc(F)c(F)c2)on1 (stereo not given)	-2	1	51*	-2	56
S=C(Nc1ccc(Br)cc1Cl)N1CCCC1	-3	13	?	3	84*
CCn1c(C)nc2cc(C(=O)OC)ccc21	-4	9	/	/	14
C[C@H](CO)N1C[C@H](C)[C@H](CN(C)S(=O)(=O)c2ccccc2F)Oc2ncc(C#Cc3ccccc3F)cc2C1=O	/	/	1	43	/
C[C@H](CO)N1C[C@H](C)[C@H](CN(C)C(=O)Nc2cccc3ccccc23)Oc2ncc(-c3cc4ccccc4o3)cc2C1=O	/	/	10	/	/
COc1ccc(Nc2ncnc3c2cnn3Cc2ccc(C)cc2)cc1	5	25	1	68*	-11
COCC(=O)N(C)C[C@H]1Oc2ncc(C#Cc3ccccc3)cc2C(=O)N([C@H](C)CO)C[C@H]1C	/	/	4	-1	/
C[C@H](CO)N1C[C@H](C)[C@@H](CN(C)S(C)(=O)=O)Oc2ccc(NS(=O)(=O)c3ccc(Cl)cc3)cc2C1=O	/	/	-3	/	/
Fc1ccc2nc3[nH]c4ccccc4c3nc2c1	1	100*	35	10	/
Nc1nc(-c2ccc3c(c2)OCCO3)cs1	5	/	51*	6	?
Cc1ccccc1OCC(O)Cn1nnc2ccccc21 (stereo not given)	/	/	65*	-1	79
CCN1CCCC1CNC(=O)c1cc(COc2ccc(C)c(C)c2)on1 (stereo not given)	9	7	45*	3	79
CCOC(=O)/C(N=Nc1ccc2c(c1)OCO2)=C(\C)O	28	7	/	/	115*
C=CCNC(=S)NNC(=O)c1cccn(Cc2ccc(Cl)cc2Cl)c1=O	-4	-8	-5	24	0
Nc1nonc1-n1nnc(C(=O)N/N=C/c2ccc(OCc3cccc(Cl)c3)cc2)c1CN1CCCCC1	6	20	/	/	106*
C[C@H]1CN([C@@H](C)CO)C(=O)c2cc(NC(=O)CCCCCC(=O)Nc3ccccc3N)ccc2O[C@H]1CN(C)C(=O)Nc1ccc(C(F)(F)F)cc1	/	/	2	41	/
COC(=O)C[C@@H]1C[C@@H]2c3cc(NC(=O)Nc4ccc(OC)cc4)ccc3O[C@@H]2[C@H](CO)O1	/	/	2	1	/
O=C(/C=C/c1ccco1)Nc1nc(-c2ccccn2)cs1	4	-2	/	/	6
COc1ccc(OCCNS(=O)(=O)c2ccc3oc4ccccc4c3c2)cc1	2	4	3	101*	-9
SMILES	Rtt109 HAT inh	Wnt act	esBAF inh	C2C12 statin	MITF TRPM1 HTS
CCOC(=O)c1nn(-c2cccc(Cl)c2)c(C)c1C(C)=O	-5	-2	-6	123*	10
C(=N\Nc1nc(-c2ccccc2)cs1)/c1ccco1	3	/	/	/	97*
O=C(C[C@@H]1C=C[C@H](NC(=O)Nc2ccc3c(c2)OCO3)[C@H](CO)O1)NCc1ccc2c(c1)OCO2	/	/	12	12	/
CCCC(=O)N/N=C1\CS(=O)(=O)N(C)c2ccsc21	-5	-1	-1	-2	5
CCCCNc1c(-c2ccc(SC(C)CC)cc2)nc2ccccn12 (stereo not given)	-59	19	-19	-106	?
O=C(C[C@H]1CC[C@@H](NC(=O)c2ccc3c(c2)OCO3)[C@H](CO)O1)NCc1ccc(Oc2ccccc2)cc1	/	/	6	68*	/
Cn1c(SCc2ccccc2F)nnc1-c1cnccn1	10	12	22	/	53
CC(=O)OCCN1c2ccccc2Sc2cnccc21	/	-2	-8	5	/
O=C(c1ccco1)N1N=C(c2cccs2)CC1c1ccco1 (stereo not given)	-1	-2	-6	34	-1
CC1CCCN(c2ccc(C(=O)NCc3ccccc3)cn2)C1 (stereo not given)	6	4	34	-18	32
COC(=O)C[C@@H]1C[C@H]2c3cc(NC(=O)c4cccnc4)ccc3O[C@H]2[C@@H](CO)O1	/	/	3	2	/
C[C@@H]1CCCCO[C@@H](CN(C)Cc2ccc3c(c2)OCO3)[C@H](C)CN([C@@H](C)CO)C(=O)c2cc(NC(=O)CCCN(C)C)ccc2O1	/	/	-2	-10	/
CN1CCN(C(=O)C[C@H]2CC[C@H](NS(=O)(=O)c3cccc(F)c3)[C@@H](CO)O2)CC1	/	/	3	0	/
C#CCN1C(=O)S/C(=C\c2ccc(-c3ccc(C(=O)O)cc3C)o2)C1=O	4	16	86*	-6	47
Cn1c(SCc2ccc(F)cc2)nnc1-c1ccccn1	6	43*	41*	4	52
Cc1[nH]n(C(N)=S)c(=O)c1N=Nc1ccc(S(=O)(=O)N2CCCC2)cc1	5	0	53*	4	/
Cc1cccc(S(=O)(=O)N2CCCCN3[C@H](C2)[C@@H](c2ccc(C#C[C@@H](C)O)cc2)[C@@H]3CO)c1	/	/	1	-47	/
O=C(Nc1ccc2oc(-c3ccncc3)nc2c1)c1ccc2c(c1)OCO2	6	-5	/	/	3
Cc1c(C(=O)N2c3ccccc3CC2C)oc2ccccc12 (stereo not given)	-14	51*	85*	-32	57
O=C(COC(=O)C12CC3CC(CC(O)(C3)C1)C2)Nc1ccc(Cl)cc1F	-1	23	16	1	93*
CN(C)S(=O)(=O)c1ccc(C(=O)NCCOc2ccc(F)cc2)cc1	-4	21	61*	146*	65
Cc1ccc(/C=C/C(=O)c2ccccc2O)cc1	-2	26	/	/	37
COc1ccccc1Cc1c(-c2ccc(C)cc2)nc2ccc(Cl)cn12	/	24	63*	-2	/
Fc1cnc(N2CCN(c3ccccc3)CC2)nc1N1CCN(c2ccccc2)CC1	0	-2	/	/	6
